# Giardia kill – Giardia lamblia killing. Giardia lamblia trophozoite viability. activity change, % at 7.66 µM, hits read low. actives 0.15% (n = 340,000). AID 540267; in the data active = activity change below about -80%; inconclusive = between about -30% and that limit;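 also: parasites exposed to compound for two days anaerobically before the ATP read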
#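 Giardia trophozoites, 100 cells per well, were exposed to compounds for 48 hrs at 37 deg C under anaerobic conditions; viability was then read as ATP content by bioluminescence after 15-30 min at room temperature.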
# Mito fusion yeast – mitochondrial division inhibition or fusion activation. S. cerevisiae fusion-defective mutant growth rescue, CellTiterGlo 48 h. Potency, µM (highest dose often 46.1 µM), hits mostly activators. actives 0.23% (n = 320,000). AID 485298; also: nearly all actives have a fitted effect of over 45% in size
#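 Temperature-sensitive fusion-defective S. cerevisiae (e.g. fzo1-1, mgm1-5) were grown with compound in YPEG medium (3% ethanol, 3% glycerol) for 48 hours at 37C. Growth rescue was measured as viability by CellTiterGlo luminescence after 10 minutes at ambient.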
# B2AR arrestin – recruits beta-arrestin to the human beta2-adrenergic receptor. beta-arrestin recruitment to beta2AR, cell-based reporter. AID 492947. actives 0.02% (n = 330,000). P07550. Potency, µM (series often up to 46.1 µM), usual class: activators; also: nearly all actives have a fitted effect of over 65% in size
# Target sequence (P07550 whole entry, looked up): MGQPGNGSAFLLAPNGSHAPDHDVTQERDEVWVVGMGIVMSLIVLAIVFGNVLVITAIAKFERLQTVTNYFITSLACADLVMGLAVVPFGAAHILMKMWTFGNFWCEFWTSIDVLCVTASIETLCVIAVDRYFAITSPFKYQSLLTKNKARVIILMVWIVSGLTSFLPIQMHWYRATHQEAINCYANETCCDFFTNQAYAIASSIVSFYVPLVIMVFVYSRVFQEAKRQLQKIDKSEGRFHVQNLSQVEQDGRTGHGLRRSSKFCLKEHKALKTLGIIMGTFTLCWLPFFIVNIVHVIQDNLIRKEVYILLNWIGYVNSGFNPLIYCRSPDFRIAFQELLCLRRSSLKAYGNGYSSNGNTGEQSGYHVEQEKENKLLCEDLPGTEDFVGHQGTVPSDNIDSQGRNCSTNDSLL
# uPA generation – cell surface uPA generation inhibition. actives 0.31% (n = 330,000). cell surface uPA generation assay, qHTS. Potency, µM (highest dose often 38.3 µM), actives largely listed as inhibitors. AID 540303; active = well fitted inhibition curve with a large enough effect; inconclusive = small, poorly fitted or top-dose-only effect; inactive = no such curve, though single readings can be large or run the other way; tested in mouse RAW 264.7 cells; also: nearly all actives have a fitted effect of over 55% in size
# ClpP mod – qHTS Assay for Activators of ClpP. ATP-dependent Clp protease proteolytic subunit (Bacillus subtilis (strain 168)), P80244. purified B. subtilis ClpP, FRET peptide cleavage, 20 min. Potency, µM (highest dose often 57.5 µM). actives 1.9% (n = 340,000); active = well fitted falling curve with a large enough effect; inconclusive = small, poorly fitted or top-dose-only effect; inactive = no such curve, though single readings can be large or run the other way; also: the source files actives as falling curves though it sought activators and does not explain the sign; nearly all actives have a fitted effect of over 65% in size
# Target sequence (P80244 whole entry, looked up): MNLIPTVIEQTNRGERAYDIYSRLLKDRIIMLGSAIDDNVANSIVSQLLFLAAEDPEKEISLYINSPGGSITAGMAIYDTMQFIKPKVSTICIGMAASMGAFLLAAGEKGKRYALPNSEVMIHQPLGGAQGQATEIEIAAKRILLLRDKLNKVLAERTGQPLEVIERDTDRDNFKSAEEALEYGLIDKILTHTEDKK
#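 Buffer: 100 mM Tris/HCl pH8, 100 mM KCl, 0.05% low protease BSA, 2.5% glycerol, 0.01% Tween-20. ClpP 10 microg/mL final; 20 min RT; delta FRET normalized to ADEP and DMSO controls.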
# p53 reactivation – mutant p53 re-activation in reporter cells; H1299 p53-A138V BP100-luciferase reporter, luminescence, 24 h; Potency, µM (top dose mostly 92.2 µM), actives largely listed as activators; actives 0.063% (n = 320,000); also: nearly all actives have a fitted effect of over 45% in size
#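 p53-null H1299 cells stably carrying temperature-sensitive p53-A138V and a BP100-luciferase reporter were pinned with compounds (4-point, 1:5 series) and held 24 hrs at 37 deg C. Luminescence was read 10 min after detection reagent.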
# A number is an active result; – = inactive; ? = inconclusive; · = not tested or not shown; ! = a repeat was not active. Hits are enriched below; roughly 2.1% of the tested compounds scored in any of these assays. Unless noted, calls follow the shape of the dose curve; as a rule, active = well fitted curve in the direction sought with a large enough effect; inconclusive = small, poorly fitted or top-dose-only effect, or another doubt; inactive = no such curve, though single readings can be large; an effect the other way counts as inactive or inconclusive.
SMILES,Giardia kill,Mito fusion yeast,B2AR arrestin,uPA generation,ClpP mod,p53 reactivation
COc1cccc(Cn2cccc(NC(=O)NC3CCCCC3)c2=O)c1,–,–,–,–,28.2µM,–
CCN(Cc1ccccc1)C(=O)c1cc2ccc3cccnc3c2[nH]1,·,·,·,·,–,·
Cc1cc(Nc2ccc3c(c2)OCCO3)c2cccc(C)c2n1,–,–,–,–,31.6µM,–
Cc1cccc(-c2nc(CSc3nncn4c3cc3oc(C)cc34)c(C)o2)c1,·,·,·,·,–,·
Cc1nc2sccn2c(=O)c1CCN1CCC(=C(c2ccccc2)c2ccc(F)cc2)CC1,·,18µM!,–,·,·,–
CCOC(=O)c1ccc2nc(C(F)(F)F)[nH]c(=O)c2c1,–,–,–,–,4µM,–
Cc1cc(NC(=O)CSc2nc3c([nH]c4ccccc43)c(=O)n2-c2cccc(C(F)(F)F)c2)no1,–,–,–,–,28.2µM,–
Cc1cccc(C)c1Nc1nnc(SCC(=O)c2ccc3c(c2)NC(=O)CO3)s1,–,–,–,–,35µM,–
O=C(O)CCc1nc2ccccc2n(CCc2ccccc2)c1=O,–,–,–,–,?,–
N#CC1=C(N)N2C(=C(C#N)C13CCN(Cc1ccccc1)CC3)Nc1ccccc12,–,–,?,·,32µM,–
COCCOC(=O)c1c(C)oc2ccc(OCc3ccccc3)cc12,–,11µM,–,–,·,–
O=S(=O)(NCc1ccccc1)c1ccc(-c2cnc(C3CC3)o2)cc1,–,–,–,5.6µM,–,–
CCc1nc2ccc(C(=O)NCc3ccc4c(c3)OCO4)cn2c1N(C)Cc1cccs1,·,·,·,·,–,·
COc1ccc2oc(C(=O)OCC(=O)Nc3ccccc3)c(C)c2c1,–,–,–,–,28µM,–
COC(=O)c1ccc2nc(C)cc(Nc3cccc(Cl)c3C)c2c1,·,·,·,·,–,·
CCOC(=O)CC1(C)NC(=O)c2c(C)sc(C(=O)OCC)c2N1 (configuration not stated),–,–,–,–,?,–
COc1ccc2oc(C(=O)OCC(=O)NC(=O)NC(C)C)c(C)c2c1,–,–,–,–,32µM,–
CCOC(=O)Cn1nc(-c2ccc(F)cc2)cc(Cc2ccccc2)c1=O,–,–,–,–,–,–
O=C(NN1C(=O)c2ccccc2NC1c1ccc([N+](=O)[O-])o1)c1ccccc1 (configuration not stated),-85,–,–,–,·,–
COc1ccc(-c2cc3ccccc3n2CC(O)Cn2nc(C)cc2C)cc1 (configuration not stated),–,–,–,–,22.4µM,–
Cc1ccc(CC(=O)N2CCN(c3ccccn3)CC2)cc1,?,–,–,–,22µM,–
CC(=O)Nc1cccc(CP(=O)(c2ccccc2)c2ccccc2)c1,–,–,–,–,32µM,–
COC(=O)c1scc(-c2ccc(C)cc2)c1S(=O)(=O)Nc1cc(C)c(Cl)cc1OC,·,·,·,·,–,·
Cc1nn(-c2ccccc2)c2sc(C(=O)n3cccn3)cc12,–,–,–,–,?,–
CC(C)Cn1cc(C(=O)NCC2CCCO2)c2c3ccccc3n(C)c2c1=O (configuration not stated),–,–,–,·,15.8µM,–
SMILES,Giardia kill,Mito fusion yeast,B2AR arrestin,uPA generation,ClpP mod,p53 reactivation
O=C(Nc1nc2c(Cl)cccc2s1)c1ccc(Br)o1,–,–,–,–,–,–
COc1ccccc1NC(=O)Cn1c(=O)n(CCc2ccccc2)c(=O)c2c3c(sc21)CN(C(C)=O)CC3,·,·,·,·,–,·
CCOC(=O)c1[nH]c(C)c(CCC(=O)N2CCN(c3cccc(C)c3C)CC2)c1C,·,·,·,·,–,·
CC(=O)Nc1ccc2[nH]c(C)cc(=O)c2c1,–,–,–,–,31.6µM,–
Cc1ccc(NC(=O)c2ccc([N+](=O)[O-])o2)cc1C,-94,–,–,–,·,–
COc1cccc(/C=C/c2nc3ccccc3nc2/C=C/c2cccc(OC)c2OC)c1OC,·,·,·,·,–,·
CC(C)Oc1cccc(-c2cc(C(=O)NN3CCOCC3)c3ccccc3n2)c1,–,–,–,–,–,–
Cc1cccc(Cn2c(-c3cccc(Br)c3)nc3ccccc32)c1,·,·,·,·,32µM,·
Cc1ccc2c(c1)C1(C=CC(=O)C=C1)CC(=O)N2C,–,·,·,·,·,·
O=[N+]([O-])c1ccc(-c2nc(NCc3ccccc3)c3ccccc3n2)cc1,–,–,–,–,·,–
COc1ccc(-c2nc3sc(CCNC(=O)c4ccc(C(C)(C)C)cc4)c(C)n3n2)cc1,·,·,·,·,–,·
Cc1ccc(C(=O)CC2(O)C(=O)N(Cc3ccc4c(c3)OCO4)c3ccccc32)cc1 (configuration not stated),–,–,–,–,15.8µM,–
COc1ccccc1N1CCN(CCN2C(=O)C3CCCCN3C2=O)CC1 (configuration not stated),–,–,–,–,32µM,–
CCCCCC1CC1C(=O)N/N=C/c1ccc(N(C)C)cc1 (configuration not stated),–,–,–,–,35.5µM,–
CC(C)CC(=O)OCc1cc(=O)n2nc(C3CCCCC3)sc2n1,·,·,·,·,–,·
COc1ccccc1N1CCN(Cc2cc(=O)c(OCC(=O)Nc3ccccc3)co2)CC1,–,–,–,–,25.1µM,–
COc1ccc(OC)c2c1C(=O)c1ccccc1C2=O,–,–,–,–,–,–
CCOC(=O)c1cccc(NC(=O)c2ccc3c(Cl)c4c(nc3c2)CCC4)c1,·,·,·,·,–,·
CCCCCCCCCCCCCCCC[n+]1ccc(CC(O)c2c(C)[nH]c3ccccc23)c2ccccc21 (configuration not stated),·,·,·,·,–,·
CN(CC(=O)N1CCN(c2ccccn2)CC1)S(=O)(=O)c1ccccc1,–,–,–,–,32µM,–
c1ccc2[nH]c(NCCCN3CCOCC3)nc2c1,–,–,–,–,–,–
CN(C)c1ccc(C2C=Cc3ccccc32)c2ccccc12 (configuration not stated),·,·,·,·,–,·
Cc1ccc(S(=O)(=O)N2CCOCC2)cc1C(=O)Nc1nc(-c2ccccn2)cs1,–,·,–,–,–,?
O=C(COc1ccc(/C=C\[N+](=O)[O-])cc1)N1CCOCC1,–,–,–,–,–,–
CC(C)c1nc2c(c(=O)c3ccccc3n2C)c(=O)n1-c1ccc(F)cc1,–,–,–,–,28.2µM,–
SMILES,Giardia kill,Mito fusion yeast,B2AR arrestin,uPA generation,ClpP mod,p53 reactivation
COCCN(C(=O)COC(=O)/C=C/c1ccc(SC)cc1)c1c(N)n(Cc2ccccc2)c(=O)[nH]c1=O,–,·,·,–,22µM,·
CCOC(=O)c1c(-c2ccccc2)csc1NC(=O)c1cc(-c2cccc(OC)c2)on1,·,·,·,·,–,·
CC1CCCC(C)N1Cc1cn2ccccc2n1 (configuration not stated),–,–,–,–,18µM,–
Cc1ccccc1NC(=O)c1ccc(NC(=O)C2CCCO2)cc1 (configuration not stated),–,–,–,–,15.8µM,?
CCCCN(Cc1cccs1)S(=O)(=O)c1cc(-c2cc(C)no2)ccc1C,·,·,·,·,–,·
COc1ccc(CNc2ccc3c(c2)ncn3C)cc1OC,–,–,–,–,·,–
O=C(Nc1ccccc1Br)c1ccccc1-c1ccccc1,–,?,–,–,–,–
